Out of some 5,500 compounds screened, about 2,000 (36%) were called active. Another 18% or so got no clear call; they are omitted. No stated cut-off is given here; in the data, active means normalized growth mostly below about 0.91 (no sharp cut-off); inconclusive means no clear call, values can overlap the other calls; inactive means mostly above about 0.92. The list shows a part of the results.
Test: chemical genetic growth profiling, strain panel (AID 1159580);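 further: tested at 20 µM; growth read once vehicle control cultures reached saturation at 30 °C; 1 = growth at the plate median or of vehicle wells; lower values mean less growth of the strain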
Conditions: growth OD
[1] = S. cerevisiae deletion strains, locus YDL101C, strain DUN1, active compounds read low
[2] = S. cerevisiae deletion strains, locus YHR030C, strain SLT2, active compounds read low
[3] = S. cerevisiae deletion strains, locus YJL095W, strain BCK1, active compounds read low
[4] = S. cerevisiae deletion strains, locus YOR061W, strain CKA2, active compounds read low

Measured: normalized growth

CS(=O)(=O)c1sc(C(=O)Sc2ccc(Cl)cc2)c2c1C=CCC2
active: S. cerevisiae deletion strains, locus YAR019C, strain CDC15, active compounds read low 0.857 | S. cerevisiae deletion strains, locus YBL105C, strain PKC1, active compounds read low 0.868 | S. cerevisiae deletion strains, locus YBR135W, strain CKS1, active compounds read low 0.855 | S. cerevisiae deletion strains, locus YBR136W, strain MEC1, active compounds read low 0.867 | S. cerevisiae deletion strains, locus YBR160W, strain CDC28, active compounds read low 0.873 | S. cerevisiae deletion strains, locus YDL017W, strain CDC7, active compounds read low 0.881 | S. cerevisiae deletion strains, locus YDL028C, strain MPS1, active compounds read low 0.88 | S. cerevisiae deletion strains, locus YDL108W, strain KIN28, active compounds read low 0.866 | S. cerevisiae deletion strains, locus YDL132W, strain cdc53, active compounds read low 0.848 | S. cerevisiae deletion strains, locus YDL214C, strain PRR2, active compounds read low 0.42 | S. cerevisiae deletion strains, locus YDR052C, strain DBF4, active compounds read low 0.903 | S. cerevisiae deletion strains, locus YDR054C, strain cdc34, active compounds read low 0.771 | S. cerevisiae deletion strains, locus YDR226W, strain ADK1, active compounds read low 0.869 | S. cerevisiae deletion strains, locus YDR477W, strain SNF1, active compounds read low 0.339 | S. cerevisiae deletion strains, locus YER123W, strain YCK3, active compounds read low 0.368 | S. cerevisiae deletion strains, locus YER133W, strain GLC7, active compounds read low 0.416 | S. cerevisiae deletion strains, locus YFL009W, strain cdc4, active compounds read low 0.857 | S. cerevisiae deletion strains, locus YFL029C, strain CAK1, active compounds read low 0.853 | S. cerevisiae deletion strains, locus YFR003C, strain YPI1, active compounds read low 0.881 | S. cerevisiae deletion strains, locus YFR019W, strain FAB1, active compounds read low 0.327 | S. cerevisiae deletion strains, locus YFR028C, strain CDC14, active compounds read low 0.871 | S. cerevisiae deletion strains, locus YGR040W, strain KSS1, active compounds read low 0.437 | S. cerevisiae deletion strains, locus YGR052W, strain FMP48, active compounds read low 0.492 | S. cerevisiae deletion strains, locus YGR092W, strain DBF2, active compounds read low 0.174 | [2] 0.374 | S. cerevisiae deletion strains, locus YHR079C, strain IRE1, active compounds read low 0.349 | S. cerevisiae deletion strains, locus YHR082C, strain KSP1, active compounds read low 0.511 | S. cerevisiae deletion strains, locus YHR205W, strain SCH9, active compounds read low 0.206 | S. cerevisiae deletion strains, locus YIL147C, strain SLN1, active compounds read low 0.886 | [3] 0.369 | S. cerevisiae deletion strains, locus YJL157C, strain FAR1, active compounds read low 0.358 | S. cerevisiae deletion strains, locus YJR016C, strain ILV3, active compounds read low 0.862 | S. cerevisiae deletion strains, locus YJR066W, strain TOR1 (second series), active compounds read low 0.103 | S. cerevisiae deletion strains, locus YJR066W, strain TOR1, active compounds read low 0.353 | S. cerevisiae deletion strains, locus YKL048C, strain ELM1, active compounds read low 0.532 | S. cerevisiae deletion strains, locus YKL067W, strain YNK1, active compounds read low 0.428 | S. cerevisiae deletion strains, locus YKL101W, strain HSL1, active compounds read low 0.371 | S. cerevisiae deletion strains, locus YKL193C, strain SDS22, active compounds read low 0.845 | S. cerevisiae deletion strains, locus YKL203C, strain TOR2, active compounds read low 0.379 | S. cerevisiae deletion strains, locus YLR113W, strain HOG1, active compounds read low 0.3 | S. cerevisiae deletion strains, locus YLR133W, strain CKI1, active compounds read low 0.423 | S. cerevisiae deletion strains, locus YLR403W, strain SFP1, active compounds read low 0.217 | S. cerevisiae deletion strains, locus YML070W, strain DAK1, active compounds read low 0.397 | S. cerevisiae deletion strains, locus YMR001C, strain CDC5, active compounds read low 0.836 | S. cerevisiae deletion strains, locus YMR205C, strain PFK2 (second series), active compounds read low 0.458 | S. cerevisiae deletion strains, locus YMR277W, strain FCP1, active compounds read low 0.838 | S. cerevisiae deletion strains, locus YNL006W, strain LST8, active compounds read low 0.873 | S. cerevisiae deletion strains, locus YNL020C, strain ARK1, active compounds read low 0.39 | S. cerevisiae deletion strains, locus YNL161W, strain CBK1, active compounds read low 0.862 | S. cerevisiae deletion strains, locus YNL183C, strain NPR1, active compounds read low 0.418 | S. cerevisiae deletion strains, locus YNL207W, strain RIO2, active compounds read low 0.842 | S. cerevisiae deletion strains, locus YNL222W, strain SSU72, active compounds read low 0.856 | S. cerevisiae deletion strains, locus YNL307C, strain MCK1 (second series), active compounds read low 0.221 | S. cerevisiae deletion strains, locus YOL078W, strain AVO1, active compounds read low 0.839 | S. cerevisiae deletion strains, locus YOL136C, strain PFK27, active compounds read low 0.375 | [4] 0.256 | S. cerevisiae deletion strains, locus YOR119C, strain RIO1, active compounds read low 0.527 | S. cerevisiae deletion strains, locus YOR231W, strain MKK1, active compounds read low 0.353 | S. cerevisiae deletion strains, locus YOR329C, strain SCD5, active compounds read low 0.876 | S. cerevisiae deletion strains, locus YPL031C, strain PHO85, active compounds read low 0.308 | S. cerevisiae deletion strains, locus YPL153C, strain RAD53, active compounds read low 0.279 | S. cerevisiae deletion strains, locus YPL204W, strain HRR25, active compounds read low 0.286 | S. cerevisiae deletion strains, locus YPL209C, strain IPL1, active compounds read low 0.854 | S. cerevisiae deletion strains, locus YPL256C, strain CLN2, active compounds read low 0.521 | S. cerevisiae deletion strains, locus YPR025C, strain CCL1, active compounds read low 0.863 | S. cerevisiae deletion strains, strain TSCII, active compounds read low 0.841
inactive: [1] 0.92 | S. cerevisiae deletion strains, locus YJL128C, strain PBS2, active compounds read low 0.894 | S. cerevisiae deletion strains, locus YPR106W, strain ISR1, active compounds read low 0.928 | S. cerevisiae deletion strains, locus YPR111W, strain DBF20, active compounds read low 0.929 | S. cerevisiae deletion strains, strain NNK1, active compounds read low 0.907

CCCCSP(=O)(SCCCC)SCCCC
inactive: S. cerevisiae deletion strains, locus YAL013W, strain DEP1, active compounds read low 1.01 | S. cerevisiae deletion strains, locus YBR021W, strain FUR4, active compounds read low 1 | S. cerevisiae deletion strains, locus YBR229C, strain ROT2, active compounds read low 1.01 | S. cerevisiae deletion strains, locus YCL029C, strain bik1, active compounds read low 1.01 | S. cerevisiae deletion strains, locus YDL035C, strain GPR1, active compounds read low 1.01 | S. cerevisiae deletion strains, locus YDL074C, strain BRE1, active compounds read low 1.04 | [1] 1.02 | S. cerevisiae deletion strains, locus YDL134C, strain PPH21, active compounds read low 1.01 | S. cerevisiae deletion strains, locus YDL185W, strain tfp1, active compounds read low 1.01 | S. cerevisiae deletion strains, locus YDL192W, strain arf1, active compounds read low 1.01 | S. cerevisiae deletion strains, locus YDR101C, strain arx1, active compounds read low 1.01 | S. cerevisiae deletion strains, locus YDR150W, strain NUM1, active compounds read low 1.01 | S. cerevisiae deletion strains, locus YDR162C, strain NBP2, active compounds read low 1.02 | S. cerevisiae deletion strains, locus YDR318W, strain mcm21, active compounds read low 1.01 | S. cerevisiae deletion strains, locus YDR388W, active compounds read low 1.01 | S. cerevisiae deletion strains, locus YDR502C, strain sam2, active compounds read low 1.01 | S. cerevisiae deletion strains, locus YEL061C, strain CIN8, active compounds read low 1.01 | S. cerevisiae deletion strains, locus YER110C, active compounds read low 1.01 | S. cerevisiae deletion strains, locus YER155C, strain BEM2, active compounds read low 1.01 | S. cerevisiae deletion strains, locus YER167W, strain BCK2, active compounds read low 1.02 | S. cerevisiae deletion strains, locus YGL078C, strain dbp3, active compounds read low 1.01 | S. cerevisiae deletion strains, locus YGL086W, strain mad1, active compounds read low 1 | S. cerevisiae deletion strains, locus YGL248W, strain PDE1, active compounds read low 1.02 | S. cerevisiae deletion strains, locus YGR078C, strain PAC10, active compounds read low 1.02 | S. cerevisiae deletion strains, locus YGR135W, strain pre9, active compounds read low 1 | S. cerevisiae deletion strains, locus YGR229C, strain SMI1, active compounds read low 1.04 | S. cerevisiae deletion strains, locus YGR252W, strain gcn5, active compounds read low 0.984 | [2] 1.02 | S. cerevisiae deletion strains, locus YHR079C, strain IRE1 (second series), active compounds read low 1.01 | S. cerevisiae deletion strains, locus YHR094C, strain hxt1, active compounds read low 1 | S. cerevisiae deletion strains, locus YHR129C, strain ARP1, active compounds read low 1.02 | S. cerevisiae deletion strains, locus YHR200W, strain rpn10, active compounds read low 1 | S. cerevisiae deletion strains, locus YIL066C, strain RNR3, active compounds read low 1.02 | S. cerevisiae deletion strains, locus YIL073C, strain SPO22, active compounds read low 1.06 | S. cerevisiae deletion strains, locus YIL125W, strain kgd1, active compounds read low 1.01 | S. cerevisiae deletion strains, locus YIR030C, strain dcg1, active compounds read low 0.996 | [3] 1.05 | S. cerevisiae deletion strains, locus YJL134W, strain LCB3, active compounds read low 1.02 | S. cerevisiae deletion strains, locus YJL168C, strain set2, active compounds read low 1.01 | S. cerevisiae deletion strains, locus YJL187C, strain SWE1 (second series), active compounds read low 1.01 | S. cerevisiae deletion strains, locus YJR043C, strain POL32, active compounds read low 1.01 | S. cerevisiae deletion strains, locus YJR075W, strain HOC1, active compounds read low 1.02 | S. cerevisiae deletion strains, locus YKL009W, strain mrt4, active compounds read low 0.961 | S. cerevisiae deletion strains, locus YKL068W, active compounds read low 1.01 | S. cerevisiae deletion strains, locus YKL085W, strain MDH1 (second series), active compounds read low 1.01 | S. cerevisiae deletion strains, locus YKL085W, strain MDH1, active compounds read low 1.01 | S. cerevisiae deletion strains, locus YKL190W, strain CNB1, active compounds read low 1.02 | S. cerevisiae deletion strains, locus YKR001C, strain vps1, active compounds read low 1.01 | S. cerevisiae deletion strains, locus YLR039C, strain RIC1, active compounds read low 1.05 | S. cerevisiae deletion strains, locus YLR058C, strain SHM2, active compounds read low 1.01 | S. cerevisiae deletion strains, locus YLR102C, strain apc9, active compounds read low 0.995 | S. cerevisiae deletion strains, locus YLR262C, strain YPT6, active compounds read low 1.04 | S. cerevisiae deletion strains, locus YLR268W, strain sec22, active compounds read low 1.01 | S. cerevisiae deletion strains, locus YLR330W, strain CHS5, active compounds read low 1.01 | S. cerevisiae deletion strains, locus YLR342W, strain FKS1 (second series), active compounds read low 1.04 | S. cerevisiae deletion strains, locus YLR371W, strain rom2, active compounds read low 0.999 | S. cerevisiae deletion strains, locus YLR418C, strain cdc73, active compounds read low 1.02 | S. cerevisiae deletion strains, locus YML016C, strain PPZ1, active compounds read low 1.02 | S. cerevisiae deletion strains, locus YML032C, strain rad52, active compounds read low 1.01 | S. cerevisiae deletion strains, locus YML124C, strain tub3, active compounds read low 1.01 | S. cerevisiae deletion strains, locus YMR078C, strain ctf18, active compounds read low 1.01 | S. cerevisiae deletion strains, locus YMR223W, strain ubp8, active compounds read low 1 | S. cerevisiae deletion strains, locus YMR263W, strain SAP30, active compounds read low 1.02 | S. cerevisiae deletion strains, locus YMR307W, strain GAS1, active compounds read low 1.2 | S. cerevisiae deletion strains, locus YNL067W, strain RPL9B, active compounds read low 1.01 | S. cerevisiae deletion strains, locus YNL128W, strain TEP1, active compounds read low 1.01 | S. cerevisiae deletion strains, locus YNL153C, strain GIM3, active compounds read low 1.01 | S. cerevisiae deletion strains, locus YNL233W, strain BNI4, active compounds read low 1.01 | S. cerevisiae deletion strains, locus YNL250W, strain rad50, active compounds read low 1.01 | S. cerevisiae deletion strains, locus YNL271C, strain bni1, active compounds read low 0.998 | S. cerevisiae deletion strains, locus YNL298W, strain CLA4, active compounds read low 1.02 | S. cerevisiae deletion strains, locus YNL307C, strain MCK1, active compounds read low 0.992 | S. cerevisiae deletion strains, locus YNL322C, strain KRE1, active compounds read low 1.01 | S. cerevisiae deletion strains, locus YNR052C, strain pop2, active compounds read low 1.01 | S. cerevisiae deletion strains, locus YOL006C, strain TOP1, active compounds read low 1.07 | S. cerevisiae deletion strains, locus YOL012C, strain htz1 0.841 | S. cerevisiae deletion strains, locus YOL147C, strain pex11, active compounds read low 1.01 | [4] 1.01 | S. cerevisiae deletion strains, locus YOR069W, strain VPS5, active compounds read low 1.02 | S. cerevisiae deletion strains, locus YOR136W, strain idh2, active compounds read low 1 | S. cerevisiae deletion strains, locus YOR144C, strain elg1, active compounds read low 1.02 | S. cerevisiae deletion strains, locus YOR184W, strain ser1, active compounds read low 0.987 | S. cerevisiae deletion strains, locus YOR316C, strain cot1, active compounds read low 1.01 | S. cerevisiae deletion strains, locus YPL055C, strain LGE1, active compounds read low 1.03 | S. cerevisiae deletion strains, locus YPL241C, strain CIN2, active compounds read low 1.02 | S. cerevisiae deletion strains, locus YPR119W, strain clb2, active compounds read low 1.01 | S. cerevisiae deletion strains, locus YPR141C, strain kar3, active compounds read low 1.02 | S. cerevisiae deletion strains, locus YPR163C, strain tif3, active compounds read low 1.01 | S. cerevisiae deletion strains, locus YPR167C, strain met16, active compounds read low 1 | S. cerevisiae deletion strains, strain wtn01, active compounds read low 0.996 | S. cerevisiae strains, strain wild type, active compounds read low 1.02

From PubChem BioAssay AID1159580 (chemical genetic matrix, 2015)
